Source: PubChem BioAssay
For some of these results: Results with a measured potency or affinity are listed apart. Activity calls are given as the source filed them.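 The calls were made as follows, unless noted: active = calcium signal ratio cut to more than 3 SD under the fully stimulated control mean yet still positive, in both repeats and the primary screen; inactive = the rest.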

How the values were obtained:
[1] = system: TRPC4 beta (transient receptor potential cation channel C4), mouse; test: TRPC4 cation channel opening, retest – cell-based, Fluo4 calcium, HEK293 TRPC4beta/mu-opioid, duplicates, 10 µM, confirmation (AID 2426;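 active = fluorescence ratio normalized to control raised more than 50% in primary screen plus both repeat runs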); conditions: Fluo4 calcium fluorescence, at 10 µM; hits give high values
[2] = system: transient receptor potential cation channel C4 beta (TRPC4), mouse; test: TRPC4 cation channel opening, second retest – cell-based, second round, Fluo4, HEK293 TRPC4beta/mu-opioid, 1 µM, confirmation (AID 2461;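 active = primary screen active and over 50% activation in each of two duplicate runs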); conditions: Fluo4 calcium fluorescence, at 1 µM; hits give high values
[3] = system: TRPC4 (transient receptor potential cation channel C4 beta), mouse; test: potentiation of DAMGO EC20 TRPC4 response – cell-based, second round, Fluo-4, HEK293 TRPC4beta/mu-opioid, 1 µM, confirmation (AID 2554;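 active = primary screen hit whose fluorescence ratio, in both repeats, exceeds the weak agonist control mean by 3 SD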); conditions: DAMGO EC20, Fluo-4 calcium flux, at 1 µM; hits give high values
[4] = system: TRPC4 beta (transient receptor potential cation channel C4), mouse; test: potentiation of DAMGO EC20 TRPC4 response – cell-based, Fluo-4, HEK293 TRPC4beta/mu-opioid, confirmation (AID 2555;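 active = primary screen hit whose calcium fluorescence ratio, in both repeats, exceeds the weak agonist control mean by 3 SD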); conditions: DAMGO EC20, Fluo-4 calcium flux, at 10 µM; hits give high values
[5] = molecular target: Short transient receptor potential channel 4 (Mus musculus) (UniProt Q9QUQ5); test: blockers of DAMGO-evoked TRPC4 calcium flux – cell-based, Fluo4, HEK293 TRPC4beta/mu-opioid, confirmation (AID 2636;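 active = calcium signal cut by more than 3 SD below the full-agonist control yet still positive, in both repeats and the earlier primary screen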); conditions: at 10 µM; hits give high values
[6] = molecular target: Short transient receptor potential channel 4 (Mus musculus) (UniProt Q9QUQ5); test: blockers of DAMGO-evoked TRPC4 calcium flux – cell-based, second round, Fluo4, HEK293 TRPC4beta/mu-opioid, 1 µM, confirmation (AID 2637); conditions: at 1 µM; hits give high values;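 as to inhibition: percent of integrated ratio relative to wells lacking test compound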
[7] = molecular target: Short transient receptor potential channel 4 (Mus musculus) (UniProt Q9QUQ5); test: calcium entry via TRPC4 opening agents – cell-based, HEK293 TRPC4/mu-opioid, Fluo-4 calcium, dose response (AID 434937;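 active = primary screen activator hit with a dose response curve and TRPC4 channel activation at any tested dose; inactive = no activation, no dose response, or not a primary hit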)
[8] = molecular target: Short transient receptor potential channel 6 (Mus musculus) (UniProt Q61143); test: TRPC6 blockade by TRPC4 inhibitor hits – cell-based, HEK293, membrane potential dye, duplicate, selectivity assay for TRPC4 inhibitor project, confirmation (AID 434948;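 active = active in primary screen and both duplicates, each dropping signal beyond three positive-control SD with fluorescence still positive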); conditions: HEK293 TRPC6, membrane potential dye fluorescence, at 10 µM, stimulated with maximal-effect acetylcholine; hits give high values
[9] = molecular target: Short transient receptor potential channel 6 (Mus musculus) (UniProt Q61143); test: TRPC6 opening by TRPC4 activator hits – cell-based, HEK293, membrane potential dye, duplicate, selectivity assay for TRPC4 activator project, confirmation (AID 434950;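 active = membrane potential signal rise above negative control mean plus 3 SD in both duplicates, also active in the earlier TRPC4 screen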); conditions: HEK293 TRPC6, membrane potential fluorescence, at 10 µM; activation: hits give high values; outcome: activation
[10] = molecular target: Short transient receptor potential channel 6 (Mus musculus) (UniProt Q61143); test: positive modulators of mouse TRPC6 channel – HEK293 cells, membrane potential dye, duplicate, selectivity assay for TRPC4 potentiator project, confirmation (AID 434952;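 active = compound raising the membrane signal above positive-control mean plus 3 SD in both repeats, and a primary screen hit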); conditions: HEK293 TRPC6, membrane potential dye fluorescence, at 10 µM, maximal acetylcholine added after compound; hits give high values
[11] = molecular target: Short transient receptor potential channel 4 (Mus musculus) (UniProt Q9QUQ5); test: calcium flux activators in TRPC4/5HT1a cells, counter-screen for TRPC4 activator project, cell-based, second counter screen, HEK293 TRPC4/5HT1a, Fluo-4 (AID 434977;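 active = calcium signal rise above buffer-control mean plus 5 SD in both duplicates, and also a hit in the primary screen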;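 as to activation: plate controls were assay buffer for no effect and maximal serotonin response for full effect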); conditions: Fluo-4 calcium flux, at 10 µM; hits give high values
[12] = serotonin-gated TRPC4 signal block – cell-based, second counter screen, HEK293 TRPC4/5HT1a, Fluo-4, counter-screen for TRPC4 inhibitor project, confirmation (AID 434978;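 active = primary screen active whose calcium signal fell more than 3 SD beyond the full-serotonin control mean in both duplicate plates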;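 as to outcome: serotonin given first at submaximal then at maximal dose after compound preincubation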); conditions: Fluo-4 calcium flux, at 10 µM, serotonin added to trigger calcium flux; hits give high values
[13] = system: TRPC4 (mouse), co-expressed with 5HT1a in HEK293; test: enhancement of serotonin-evoked TRPC4 response – cell-based, second counter screen, HEK293 TRPC4/5HT1a, Fluo-4, counter-screen for TRPC4 potentiator project, confirmation (AID 434979;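 active = signal rise over 3 SD above mean of control wells given weak agonist, in both repeats and first screen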); conditions: Fluo-4 calcium flux, at 10 µM, serotonin added at its EC20 dose; hits give high values
[14] = nonspecific calcium rise without TRPC4 – cell-based, HEK293 mu-opioid receptor line, counter-screen for TRPC4 activator project, confirmation (AID 449723;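 active = hit in primary screen, with calcium signal over 5 SD above buffer well mean in both duplicates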;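 also: counter screen cells carry the mu-opioid receptor alone and lack TRPC4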); conditions: HEK293 mu-opioid cells, Fluo-4 calcium fluorescence, at 10 µM; hits give high values
[15] = nonspecific potentiation of DAMGO calcium response – cell-based, HEK293 mu-opioid receptor line, counter-screen for TRPC4 allosteric potentiator project, confirmation (AID 449724;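 active = calcium signal rise more than 3 SD above the low-dose agonist control mean, in both duplicate plates and the primary screen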); conditions: HEK293 mu-opioid receptor cells, Fluo-4 calcium flux, at 10 µM, compound added before EC20 DAMGO stimulus; hits give high values
[16] = molecular target: Short transient receptor potential channel 4 (Mus musculus) (UniProt Q9QUQ5); test: potentiation of DAMGO-evoked TRPC4 calcium signal – cell-based, HEK293 TRPC4/mu-opioid, Fluo-4 calcium, EC20 DAMGO, dose response (AID 434941;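 active = earlier screen potentiator hit that boosts the TRPC4 ion channel at some dose, with a dose response; inactive = no potentiation, no dose response, or not a prior hit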;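 also: calcium entry triggered by an EC20 dose of DAMGO at the co-expressed mu-opioid receptor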)
[17] = nonspecific flux increase, KCNQ1-free cells – parental CHO cells, counter-screen for KCNQ1 potentiator project (AID 493006;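 active = duplicate-averaged activation above buffer control mean plus 5 SD of those controls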;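 as to activation: fluorescence ratio of max minus min over baseline after K+ and Tl+ depolarization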); conditions: parental CHO-K1 cells, FluxOR thallium flux, at 10 µM; hits give high values
[18] = molecular target: Potassium voltage-gated channel subfamily KQT member 1 (Homo sapiens) (UniProt P51787); test: enhancement of KCNQ1 channel thallium flux – FluxOR thallium flux, CHO cells, duplicates, confirmation (AID 493007;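 active = potentiation averaged over duplicate wells exceeding buffer-only control mean by more than 3 SD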;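 as to outcome: cells depolarized by a potassium plus thallium sulfate stimulus after compound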;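 as to potentiation: 0% = buffer-only wells and 100% = R-L3 activator control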); conditions: KCNQ1 cell line, FluxOR thallium flux fluorescence, at 10 µM; hits give high values, % of reference activator effect, buffer zero
[19] = molecular target: Potassium voltage-gated channel subfamily KQT member 2 (Rattus norvegicus) (UniProt O88943); test: KCNQ2 thallium flux enhancement – KCNQ2-CHO-K1 cells, selectivity assay for KCNQ1 potentiator project (AID 493009;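 active = mean duplicate potentiation above the buffer control mean plus 5 SD of buffer wells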;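 also: assay conditions were tuned for KCNQ1 rather than KCNQ2 modulators; signal is max minus min fluorescence divided by baseline after thallium stimulus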); conditions: FluxOR thallium flux fluorescence, at 10 µM; hits give high values, scaled: buffer 0, activator control 100
[20] = molecular target: Potassium voltage-gated channel subfamily KQT member 1 (Homo sapiens) (UniProt P51787); test: KCNQ1 activators by electrophysiology – IonWorks patch clamp, KCNQ1-CHO cells, orthogonal assay for KCNQ1 potentiator project, confirmation (AID 493184;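 active = current rise at least 3 SD above the untreated control mean in each of two repeat wells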); conditions: automated patch clamp current, at 10 µM; hits give high values

Chain of Potassium voltage-gated channel subfamily KQT member 2 (Rattus norvegicus) (O88943 whole entry, looked up): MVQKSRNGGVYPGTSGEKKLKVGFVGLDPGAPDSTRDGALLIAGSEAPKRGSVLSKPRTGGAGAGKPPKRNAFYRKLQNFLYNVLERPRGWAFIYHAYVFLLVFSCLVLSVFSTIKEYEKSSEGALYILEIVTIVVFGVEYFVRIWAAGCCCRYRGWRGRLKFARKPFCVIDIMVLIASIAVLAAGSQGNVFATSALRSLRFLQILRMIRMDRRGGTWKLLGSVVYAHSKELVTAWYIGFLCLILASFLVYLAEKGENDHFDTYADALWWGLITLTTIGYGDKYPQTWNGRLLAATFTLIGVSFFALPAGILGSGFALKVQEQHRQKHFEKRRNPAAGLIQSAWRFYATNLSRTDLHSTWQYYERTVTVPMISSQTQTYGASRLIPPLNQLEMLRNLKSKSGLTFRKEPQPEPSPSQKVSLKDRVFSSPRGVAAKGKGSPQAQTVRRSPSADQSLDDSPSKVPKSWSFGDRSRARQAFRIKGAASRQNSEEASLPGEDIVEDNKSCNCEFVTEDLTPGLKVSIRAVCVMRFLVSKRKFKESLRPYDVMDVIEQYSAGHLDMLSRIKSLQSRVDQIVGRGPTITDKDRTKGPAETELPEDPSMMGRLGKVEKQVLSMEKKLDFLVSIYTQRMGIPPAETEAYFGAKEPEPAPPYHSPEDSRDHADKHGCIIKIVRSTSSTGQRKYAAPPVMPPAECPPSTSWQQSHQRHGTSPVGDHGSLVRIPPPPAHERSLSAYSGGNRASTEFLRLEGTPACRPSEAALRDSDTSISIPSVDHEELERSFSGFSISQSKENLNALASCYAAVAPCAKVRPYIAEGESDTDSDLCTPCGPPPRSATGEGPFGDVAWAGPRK
Chain of Short transient receptor potential channel 4 (Mus musculus) (Q9QUQ5 whole entry, looked up): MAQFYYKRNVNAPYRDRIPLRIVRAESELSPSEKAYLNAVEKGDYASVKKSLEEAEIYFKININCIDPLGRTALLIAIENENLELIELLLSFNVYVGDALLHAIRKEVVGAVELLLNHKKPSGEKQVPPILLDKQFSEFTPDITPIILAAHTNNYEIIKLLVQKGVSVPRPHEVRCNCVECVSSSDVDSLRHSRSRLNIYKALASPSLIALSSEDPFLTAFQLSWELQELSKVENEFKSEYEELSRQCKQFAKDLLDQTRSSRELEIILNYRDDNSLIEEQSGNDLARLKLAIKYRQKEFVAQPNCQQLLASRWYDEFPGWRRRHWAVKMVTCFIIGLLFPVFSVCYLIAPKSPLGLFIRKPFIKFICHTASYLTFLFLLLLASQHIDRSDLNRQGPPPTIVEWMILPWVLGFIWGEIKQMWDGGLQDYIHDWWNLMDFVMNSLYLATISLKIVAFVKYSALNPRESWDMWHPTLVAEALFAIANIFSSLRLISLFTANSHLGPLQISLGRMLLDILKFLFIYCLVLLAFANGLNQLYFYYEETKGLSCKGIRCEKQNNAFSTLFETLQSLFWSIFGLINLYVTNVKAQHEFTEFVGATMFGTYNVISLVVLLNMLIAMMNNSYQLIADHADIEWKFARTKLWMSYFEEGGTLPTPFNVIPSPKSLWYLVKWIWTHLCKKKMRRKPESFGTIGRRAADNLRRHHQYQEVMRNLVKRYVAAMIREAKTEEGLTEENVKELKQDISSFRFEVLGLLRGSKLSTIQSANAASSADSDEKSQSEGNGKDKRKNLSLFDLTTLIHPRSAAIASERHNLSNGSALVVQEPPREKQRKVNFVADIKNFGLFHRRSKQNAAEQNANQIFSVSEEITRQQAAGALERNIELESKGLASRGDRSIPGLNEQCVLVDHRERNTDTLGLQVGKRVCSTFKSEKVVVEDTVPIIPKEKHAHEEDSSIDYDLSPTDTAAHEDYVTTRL
Chain of Potassium voltage-gated channel subfamily KQT member 1 (Homo sapiens) (P51787 whole entry, looked up): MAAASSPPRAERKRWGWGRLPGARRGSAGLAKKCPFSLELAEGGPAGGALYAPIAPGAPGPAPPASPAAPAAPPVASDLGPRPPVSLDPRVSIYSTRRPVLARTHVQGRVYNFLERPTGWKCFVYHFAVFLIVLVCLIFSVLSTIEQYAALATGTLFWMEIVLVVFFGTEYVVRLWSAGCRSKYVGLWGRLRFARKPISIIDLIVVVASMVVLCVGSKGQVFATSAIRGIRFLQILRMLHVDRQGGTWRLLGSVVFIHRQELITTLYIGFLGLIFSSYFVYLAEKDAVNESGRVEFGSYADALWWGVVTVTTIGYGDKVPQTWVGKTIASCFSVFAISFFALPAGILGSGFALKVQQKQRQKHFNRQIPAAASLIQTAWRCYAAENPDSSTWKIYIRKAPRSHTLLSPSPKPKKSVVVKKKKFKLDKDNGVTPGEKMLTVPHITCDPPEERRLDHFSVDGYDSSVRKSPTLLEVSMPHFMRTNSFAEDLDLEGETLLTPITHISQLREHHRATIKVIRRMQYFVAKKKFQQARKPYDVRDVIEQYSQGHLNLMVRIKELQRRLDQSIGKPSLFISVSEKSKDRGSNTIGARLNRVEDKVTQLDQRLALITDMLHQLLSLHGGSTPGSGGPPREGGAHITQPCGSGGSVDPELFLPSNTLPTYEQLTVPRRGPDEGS
Chain of Short transient receptor potential channel 6 (Mus musculus) (Q61143 whole entry, looked up): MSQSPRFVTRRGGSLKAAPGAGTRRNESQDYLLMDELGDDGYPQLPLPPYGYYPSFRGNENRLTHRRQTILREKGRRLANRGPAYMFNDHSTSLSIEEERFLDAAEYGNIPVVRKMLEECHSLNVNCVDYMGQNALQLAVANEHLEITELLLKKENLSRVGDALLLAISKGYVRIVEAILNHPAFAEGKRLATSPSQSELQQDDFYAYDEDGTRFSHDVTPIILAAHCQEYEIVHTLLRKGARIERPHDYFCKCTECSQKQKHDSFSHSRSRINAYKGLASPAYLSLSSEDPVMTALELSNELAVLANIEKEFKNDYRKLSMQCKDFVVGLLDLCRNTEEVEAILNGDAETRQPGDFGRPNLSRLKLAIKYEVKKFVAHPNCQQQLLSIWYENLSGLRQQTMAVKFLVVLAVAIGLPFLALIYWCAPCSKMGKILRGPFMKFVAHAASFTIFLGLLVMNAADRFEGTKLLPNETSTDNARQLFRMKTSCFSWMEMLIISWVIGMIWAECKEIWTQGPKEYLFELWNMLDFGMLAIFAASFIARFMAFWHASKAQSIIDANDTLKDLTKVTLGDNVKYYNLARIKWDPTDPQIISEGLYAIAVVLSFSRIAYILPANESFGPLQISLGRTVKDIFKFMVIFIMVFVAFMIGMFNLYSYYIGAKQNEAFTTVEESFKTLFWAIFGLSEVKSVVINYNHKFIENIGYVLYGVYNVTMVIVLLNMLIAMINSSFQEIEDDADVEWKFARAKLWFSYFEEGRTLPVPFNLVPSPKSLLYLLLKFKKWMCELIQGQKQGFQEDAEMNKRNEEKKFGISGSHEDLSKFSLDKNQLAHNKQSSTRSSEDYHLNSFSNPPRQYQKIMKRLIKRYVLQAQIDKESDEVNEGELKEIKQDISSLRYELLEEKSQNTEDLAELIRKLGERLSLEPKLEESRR

CCn1c(O)c(N=NC(=O)c2cccc(S(=O)(=O)N3CCCCC3)c2)c2ccccc21
active: potentiation [13] 6.79%
inactive: outcome [1] | outcome [2] | outcome [3] | outcome [4] | outcome [5] | outcome [6] | outcome [7] | outcome [8] | outcome [9] | outcome [10] | outcome [11] | outcome [12] | outcome [14] | outcome [15]

CC(C)c1c(O)nc(SCCN(C)C)[nH]c1=O
inactive: outcome [1] | outcome [2] | outcome [5] | outcome [6] | outcome [7] | outcome [8] | outcome [9] | outcome [10] | outcome [11] | outcome [12] | outcome [14] | outcome [15]
active: potentiation [3] 13% | potentiation [4] 27% | potentiation [13] 57.7%

Oc1c(Br)cc(Br)cc1C=Nc1ccc2[nH]ncc2c1
active: inhibition [5] 68% | inhibition [12] 30.1% | activation [17] 184% | potentiation [18] 41.5%
inactive: outcome [1] | outcome [2] | outcome [3] | outcome [4] | outcome [6] | outcome [7] | outcome [16] | outcome [8] | outcome [9] | outcome [10] | outcome [11] | outcome [13] | outcome [14] | outcome [15] | outcome [19] | outcome [20]

Cc1cc2oc(C(=O)N(Cc3ccccc3)C3CCS(=O)(=O)C3)cc(=O)c2cc1Cl (stereo not given)
active: potentiation [4] 47% | potentiation [13] 68.1%
inactive: outcome [1] | outcome [2] | outcome [3] | outcome [5] | outcome [6] | outcome [7] | outcome [8] | outcome [9] | outcome [10] | outcome [11] | outcome [12] | outcome [14] | outcome [15]

Cc1ccc(OCC(=O)NNC(=S)NC(=O)c2ccc(Br)o2)c(C)c1
inactive: outcome [1] | outcome [2] | outcome [3] | outcome [4] | outcome [6] | outcome [7] | outcome [16] | outcome [8] | outcome [9] | outcome [10] | outcome [13] | outcome [14] | outcome [15] | outcome [20]
active: inhibition [5] 65% | activation [11] 18.1% | inhibition [12] 21.6% | activation [17] 198% | potentiation [18] 106% | potentiation [19] 328%

O=Cc1cc(N=Nc2ccccc2Cl)ccc1O
inactive: outcome [1] | outcome [2] | outcome [3] | outcome [4] | outcome [6] | outcome [7] | outcome [16] | outcome [8] | outcome [9] | outcome [10] | outcome [11] | outcome [13] | outcome [14] | outcome [15] | outcome [20]
active: inhibition [5] 91% | inhibition [12] 30.2% | activation [17] 237% | potentiation [18] 81% | potentiation [19] 248%

Brc1ccccc1CN1CCN(Cc2c[nH]c3ccccc23)CC1
active: inhibition [5] 78% | inhibition [8] 55.5% | inhibition [12] 41.8%
inactive: outcome [1] | outcome [2] | outcome [3] | outcome [4] | outcome [6] | outcome [7] | outcome [16] | outcome [9] | outcome [10] | outcome [11] | outcome [13] | outcome [14] | outcome [15] | outcome [17] | outcome [18] | outcome [19] | outcome [20]

S=c1[nH]nc(-c2cc3c(s2)-c2ccccc2CC3)o1
inactive: outcome [1] | outcome [2] | outcome [3] | outcome [4] | outcome [6] | outcome [7] | outcome [16] | outcome [8] | outcome [9] | outcome [10] | outcome [11] | outcome [13] | outcome [14] | outcome [15] | outcome [20]
active: inhibition [5] 97% | inhibition [12] 32.1% | activation [17] 810% | potentiation [18] 241% | potentiation [19] 809%

O=C(O)c1ccc(Cl)cc1Nc1nc2cc(Cl)ccc2o1
inactive: outcome [1] | outcome [2] | outcome [3] | outcome [4] | outcome [6] | outcome [7] | outcome [16] | outcome [8] | outcome [9] | outcome [10] | outcome [11] | outcome [13] | outcome [14] | outcome [15] | outcome [17] | outcome [19] | outcome [20]
active: inhibition [5] 98% | inhibition [12] 9.42% | potentiation [18] 24.5%

CC1=C(C(=O)NCc2ccccc2)C(c2cc(Br)cc(Br)c2OC(C)C)NC(=O)N1 (stereo not given)
inactive: outcome [1] | outcome [2] | outcome [3] | outcome [5] | outcome [6] | outcome [7] | outcome [8] | outcome [9] | outcome [10] | outcome [11] | outcome [12] | outcome [14] | outcome [15]
active: potentiation [4] 28% | potentiation [13] 11.7%

c1ccc(-c2nc(NCc3ccco3)c3ccccc3n2)cc1
active: inhibition [5] 87% | inhibition [12] 32.3%
inactive: outcome [1] | outcome [2] | outcome [3] | outcome [4] | outcome [6] | outcome [7] | outcome [16] | outcome [8] | outcome [9] | outcome [10] | outcome [11] | outcome [13] | outcome [14] | outcome [15] | outcome [17] | outcome [18] | outcome [19] | outcome [20]

CCCc1nc2oc3c(NCCN(C)C)ncnc3c2c2c1CCCC2
active: inhibition [5] 86% | inhibition [6] 37% | inhibition [12] 13.5%
inactive: outcome [1] | outcome [2] | outcome [3] | outcome [4] | outcome [7] | outcome [16] | outcome [8] | outcome [9] | outcome [10] | outcome [11] | outcome [13] | outcome [14] | outcome [15] | outcome [17] | outcome [18] | outcome [19] | outcome [20]

CCCCN(C)CCNC(=O)c1cc2c(-c3cccc(OC)c3)nn(C)c2s1
inactive: outcome [1] | outcome [2] | outcome [3] | outcome [4] | outcome [5] | outcome [6] | outcome [7] | outcome [8] | outcome [9] | outcome [10] | outcome [11] | outcome [12] | outcome [14] | outcome [15]
active: potentiation [13] 39.5%
